Mdm2-MdmX inh – inhibitors of human Mdm2/MdmX interaction; hit rate 3% among 330,000; AID 485346; inhibition, % at 8 µM; O15151+Q00987; SaOS-2 split-luciferase Mdm2/MdmX complementation, luminescence;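 active = inhibition of at least 50% at 8 µM in the primary screen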
Target sequence (O15151 whole entry, looked up): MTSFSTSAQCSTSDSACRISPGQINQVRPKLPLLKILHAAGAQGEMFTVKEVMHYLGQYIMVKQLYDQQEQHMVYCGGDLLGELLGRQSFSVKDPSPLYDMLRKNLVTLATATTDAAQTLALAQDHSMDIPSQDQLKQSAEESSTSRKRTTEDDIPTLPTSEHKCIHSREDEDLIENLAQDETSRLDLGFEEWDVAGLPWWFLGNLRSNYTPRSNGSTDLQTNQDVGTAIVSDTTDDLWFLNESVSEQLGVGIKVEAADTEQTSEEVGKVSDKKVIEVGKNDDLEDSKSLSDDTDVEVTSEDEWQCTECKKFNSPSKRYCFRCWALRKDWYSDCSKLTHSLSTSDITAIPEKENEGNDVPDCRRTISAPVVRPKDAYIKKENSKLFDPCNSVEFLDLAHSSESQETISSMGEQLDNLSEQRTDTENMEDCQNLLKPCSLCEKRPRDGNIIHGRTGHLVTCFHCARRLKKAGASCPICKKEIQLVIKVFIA
Target sequence (Q00987 whole entry, looked up): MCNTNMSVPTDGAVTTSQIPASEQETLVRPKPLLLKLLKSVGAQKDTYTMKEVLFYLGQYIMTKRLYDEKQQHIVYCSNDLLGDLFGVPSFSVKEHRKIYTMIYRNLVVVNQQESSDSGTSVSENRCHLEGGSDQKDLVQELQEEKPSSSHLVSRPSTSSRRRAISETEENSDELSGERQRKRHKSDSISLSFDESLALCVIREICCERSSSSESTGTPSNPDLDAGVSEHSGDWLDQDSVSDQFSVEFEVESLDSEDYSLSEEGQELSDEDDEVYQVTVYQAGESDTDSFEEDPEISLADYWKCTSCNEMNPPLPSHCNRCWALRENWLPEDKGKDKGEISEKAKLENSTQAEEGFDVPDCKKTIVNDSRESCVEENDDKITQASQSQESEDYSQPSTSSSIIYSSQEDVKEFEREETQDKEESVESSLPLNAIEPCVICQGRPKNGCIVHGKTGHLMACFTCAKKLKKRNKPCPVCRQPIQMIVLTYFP
MPTP inh – inhibitors of mitochondrial permeability transition pore. isolated mouse mitochondria, Ca2+ swelling absorbance, 30 min. inhibition, % at 10 µM. hit rate 1.4% among 360,000;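 active = inhibition of 50% or more, scaled per plate between neutral and stimulator controls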
CSC inhib – cancer stem cell inhibition; cancer stem cell-like cells viability, luminescence; hit rate 1.1% among 300,000; inhibition, % at 7.5 µM; in the data active = inhibition above about 75%; inconclusive = no clear call, values can overlap the other calls; tested in HMLE shEcad cells
Beta apoptosis – beta cell apoptosis inhibition | INS-1E cytokine-induced death, ATP luminescence, 48 h; percent of positive-control rescue, neutral wells zero | hit rate 0.8% among 300,000 | protection from apoptosis, % (test concentration not listed);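 active = Every replicate reaches about 75%, or at least half do and their mean reaches it too, limit read from the data; inconclusive = At least half of replicates reach the limit but their mean does not; inactive = Under half of replicates reach the limit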;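 note: higher means more ATP so stronger rescue from cytokine killing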
SKKanGAS inh – SKKanGAS growth inhibition; S. pyogenes SKKanGAS, kanamycin growth, BacTiter-Glo, 6 h; inhibition, % at 7.5 µM; hit rate 1.3% among 300,000; AID 1662;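 active = mean replicate score, as percent of positive control median, at least 50; inconclusive = mean below 50 but one replicate at or above 50; inactive = mean and every replicate below 50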;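 note: strain carries kanamycin resistance gene driven by streptokinase promoter and grows in 40 µg/ml kanamycin; loss of luminescence reflects streptokinase promoter inhibition or plain growth inhibition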
Calb FLC – C. albicans growth modulation with fluconazole; C. albicans CaCi-2 (fluconazole-resistant clinical isolate) + fluconazole, Alamar Blue growth, 48 h; growth inhibition, % (no concentration beside the values); hit rate 0.57% among 300,000;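 active = growth inhibition above about 58% in most replicates, limit read from the data, passing the limit was not always enough; inconclusive = exactly half the replicates above a set limit; inactive = most replicates below a set limit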;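 note: all wells also contain fluconazole at 8 µg/ml as a sub-toxic cotreatment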
Mdm2 MdmX conf – confirmation of human Mdm2/MdmX interaction inhibitors. inhibition, % at 8 µM. hit rate 55% among 10,000. shares compounds with Mdm2-MdmX inh. Mdm2-MdmX binding, luminescent assay; in the data active = inhibition above about 40%
Full FLuc ctr – inhibits full-length luciferase, flagging false Mdm2/MdmX hits; shares compounds with Mdm2-MdmX inh; SaOS-2 full-length luciferase counterscreen, luminescence; inhibition, % at 8 µM; hit rate 77% among 6,200; AID 504607;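 active = mean inhibition at 8 µM reaching about 37%, which flags the compound as non-specific, limit read from the data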;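 note: p53-null SaOS-2 cells with luciferase driven by a doxycycline-inducible promoter; compound on cells about two nights before reading with doxycycline added after day one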
Rh123 counter – mitochondrial membrane potential, counter-screen | hit rate 78% among 5,000 | shares compounds with MPTP inh | isolated mitochondria, Rhodamine 123 fluorescence | inhibition, % at 10 µM; in the data active = inhibition above about 22%
MPTP abs DR – MPTP inhibition, dose response swelling confirmation; isolated mitochondria swelling, absorbance; shares compounds with MPTP inh; AID 651561; IC50, µM; hit rate 58% among 780; in the data active = IC50 below about 20 µM
MPTP counter DR – MPTP inhibitor counter-screen activity, dose response; shares compounds with MPTP inh; isolated mitochondria counterscreen, fluorescence read-out; IC50, µM; hit rate 49% among 780; AID 651564; in the data active = IC50 below about 80 µM
Large screens that a line does not name were inactive (follow-up assays come after a bar, where shown); ! = not active in a repeat. Hits are enriched below; roughly 5.4% of the tested compounds scored in any of these assays.

COc1ccc2sc(N(CCCN(C)C)C(=O)c3ccc(S(=O)(=O)N4CCCc5ccccc54)cc3)nc2c1	Mdm2-MdmX inh 80.2, MPTP inh 86.4 (no result: Beta apoptosis) | Mdm2 MdmX conf 44.0 | Full FLuc ctr 63.9 | Rh123 counter inactive
O=C(Nc1ccc(-n2ccc(C(F)(F)F)n2)cc1)Nc1cccc(Cl)c1	Mdm2-MdmX inh 80.0, MPTP inh 75.4, Beta apoptosis 116.3 | Mdm2 MdmX conf inactive | Full FLuc ctr 81.9 | Rh123 counter 65.4
CCn1cc(C(=O)NC2CCCc3c2cnn3-c2cccc(C)c2C)cn1 (configuration not stated)	Mdm2-MdmX inh 84, MPTP inh 87 (no result: Beta apoptosis) | Mdm2 MdmX conf 92 | Full FLuc ctr 37 | Rh123 counter 104
Cc1cc(C)c2nc(N(CCCN(C)C)C(=O)c3ccc(S(=O)(=O)N4CCCCCC4)cc3)sc2c1	Mdm2-MdmX inh 80, MPTP inh 83 (no result: Beta apoptosis) | Mdm2 MdmX conf 50 | Full FLuc ctr 71 | Rh123 counter inactive | MPTP abs DR 6.4 | MPTP counter DR inactive
CC(C)(C)c1ccc(OCCCC(=O)NNC(=O)c2ccccc2O)cc1	Mdm2-MdmX inh 58, MPTP inh 69, Calb FLC 81 (no result: Beta apoptosis) | Mdm2 MdmX conf 66 | Full FLuc ctr 45 | Rh123 counter 82
O=S(=O)(NC1CC(NS(=O)(=O)OCC(Cl)(Cl)Cl)C2CCCCC12)OCC(Cl)(Cl)Cl (configuration not stated)	Mdm2-MdmX inh 77, MPTP inh 70, CSC inhib 83, SKKanGAS inh 91 | Mdm2 MdmX conf 70 | Full FLuc ctr 59 | Rh123 counter 102
Cc1nc2cc(NC(=O)c3ccc(Cl)cc3)ccc2n1C	none
COc1ccc([N+](=O)[O-])cc1NC(=S)NC(NC(=O)C(c1ccccc1)c1ccccc1)C(Cl)(Cl)Cl (configuration not stated)	Mdm2-MdmX inh 89, MPTP inh 95, SKKanGAS inh inconclusive | Mdm2 MdmX conf 79 | Full FLuc ctr inactive | Rh123 counter 64
CC1(C(=O)NS(=O)(=O)c2ccccc2Cl)CCN1C(=O)Cc1cccc2ccccc12 (configuration not stated)	none (no result: Mdm2-MdmX inh, CSC inhib, Beta apoptosis, SKKanGAS inh, Calb FLC)
COc1ccc(CC(=O)O/N=C(\N)c2ccc(C)cc2)cc1	none (no result: Beta apoptosis)
Cc1cc(Nc2cccc([N+](=O)[O-])c2)n2c(nc3ccccc32)c1C#N	Mdm2-MdmX inh 98, MPTP inh 67, CSC inhib 83, Beta apoptosis 108 | Mdm2 MdmX conf 91 | Full FLuc ctr inactive | Rh123 counter 93
COc1ccc(C(=O)c2c(-c3ccc(OC)cc3)oc3ccc(-c4cc(OC)c(OC)c(OC)c4)cc23)cc1	none
Cc1c(CCOC(=O)C2C3CC4CC(C3)CC2C4)sc[n+]1CC(=O)c1ccc(Br)cc1 (configuration not stated)	Mdm2-MdmX inh 66.7, MPTP inh 99.7!, CSC inhib 107.7, SKKanGAS inh 49.9 | Mdm2 MdmX conf inactive | Rh123 counter inactive | MPTP abs DR 3.73 | MPTP counter DR 21
O=C(NC(NC(=S)Nc1c(Cl)cccc1Cl)C(Cl)(Cl)Cl)c1cccc([N+](=O)[O-])c1 (configuration not stated)	Mdm2-MdmX inh 58, MPTP inh 73 | Mdm2 MdmX conf 50 | Full FLuc ctr 76 | Rh123 counter 54
COc1ccc(CNC(=O)CN2C(=O)c3ccc([N+](=O)[O-])cc3C2=O)cc1	none
O=C(NNC(=O)c1ccccc1-c1ccccc1C(=O)O)c1ccccc1	none
CN(C)CCCN1C(=O)C(O)=C(C(=O)c2cccs2)C1c1cccc([N+](=O)[O-])c1 (configuration not stated)	none (no result: MPTP inh)
CCN(CC)CCSc1nc(O)c(-c2ccccc2)c(=O)n1-c1ccccc1	none
Cc1cc(C(=O)CSc2nc3ccccc3c(=O)n2C)c(C)n1Cc1ccc2c(c1)OCO2	Mdm2-MdmX inh 63.4, MPTP inh 96.8, Beta apoptosis 99.4 | Mdm2 MdmX conf inactive | Rh123 counter 93.8
COC(=O)c1cn[nH]c1NC(=S)Nc1ccc(Cl)c(Cl)c1	Mdm2-MdmX inh 56.3, MPTP inh 99.4 | Mdm2 MdmX conf inactive | Rh123 counter 81.4
Fc1ccc(-[n+]2nc(Nc3ccccc3)sc2-c2c3ccccc3cc3ccccc23)cc1	Mdm2-MdmX inh 100, MPTP inh 92, CSC inhib 103, SKKanGAS inh 57 | Mdm2 MdmX conf 90 | Full FLuc ctr 42 | Rh123 counter 111
COc1ccc(C(CC(=O)c2ccccc2)CC(=O)c2ccccc2)cc1	none
Cc1ccc(-n2cc(CNCCCn3ccnc3C)c(-c3ccc(F)cc3)n2)cc1	Mdm2-MdmX inh 73, MPTP inh 60 | Mdm2 MdmX conf inactive | Rh123 counter inactive
C=C(C)C(O)Cc1c(OC)ccc(C(=O)/C=C/c2ccc(O)cc2)c1O (configuration not stated)	none (no result: CSC inhib, Beta apoptosis, SKKanGAS inh, Calb FLC)
Cc1ccccc1NC(=O)c1ccc(CN2CCC(Cc3ccccc3)CC2)cc1	Mdm2-MdmX inh 58, MPTP inh 56 | Mdm2 MdmX conf inactive | Full FLuc ctr 82 | Rh123 counter inactive | MPTP abs DR 12 | MPTP counter DR 36
O=C(O)c1ccc(Cl)c(S(=O)(=O)N2CCCC2)c1	none
COc1ccc(C)cc1Nc1n[n+](-c2ccccc2)c(-c2c(OC)ccc3ccccc23)s1	Mdm2-MdmX inh 92, MPTP inh 100, CSC inhib 87, Beta apoptosis 124 (no result: SKKanGAS inh, Calb FLC) | Mdm2 MdmX conf 62 | Full FLuc ctr inactive | Rh123 counter 105
CCC[C@@H](CN[C@@H](CNC)[C@H](C)CC)NCC1CCC(C(C)(C)C)CC1 (some centres not stated)	Mdm2-MdmX inh 99, MPTP inh 94 | Mdm2 MdmX conf 100 | Full FLuc ctr inactive | Rh123 counter inactive | MPTP abs DR 5.3
CCc1ccc(C2c3[nH]c4ccccc4c3CCN2C(=O)CN2CCN(CC)CC2)cc1 (configuration not stated)	none
COc1ccc(/C=C2/SC(=S)N(Cc3ccccc3)C2=O)cc1O	none
CC(c1ccco1)N(C(=O)c1ccccc1NS(=O)(=O)c1cc([N+](=O)[O-])ccc1Cl)c1ccccn1 (configuration not stated)	Calb FLC inconclusive
CCCCOc1ccc(CN=C(N)N)cc1Cl	none
O=[N+]([O-])c1cccnc1N1CCN(Cc2ccc3c(c2)OCO3)CC1	none
Cc1ccc2sc(N(CCCN(C)C)C(=O)c3ccc(S(=O)(=O)N4CCCCCC4)cc3)nc2c1C	Mdm2-MdmX inh 63, MPTP inh 58, CSC inhib 77 (no result: Beta apoptosis) | Mdm2 MdmX conf inactive | Full FLuc ctr 89 | Rh123 counter inactive | MPTP abs DR inactive | MPTP counter DR 64
Cc1cccc(NC(=O)C2CCCN(S(=O)(=O)c3cccs3)C2)c1C (configuration not stated)	none
Cc1ccc(NS(=O)(=O)c2cc([N+](=O)[O-])ccc2NNC(=S)Nc2cc(C)ccc2C)c(C)c1	Mdm2-MdmX inh 94, MPTP inh 110, CSC inhib 80, Beta apoptosis inconclusive | Mdm2 MdmX conf 88 | Full FLuc ctr 39 | Rh123 counter 67
